# PubChem BioAssay (NCI)
# Compounds without any hit were thinned out: in the full panel of roughly 79,000, 15% have a hit. Unmarked numbers belong to inactive results. Active and inactive are the calls of the source. No stated cut-off is given here; in the data, active means growth inhibition above about 70%; inactive means the rest.
# What was measured:
# [1] = NCI Yeast Anticancer Drug Screen. Data for the rad50 strain (AID 155);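 further: 0% = growth of vehicle-only cultures of the same strain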; settings: S. cerevisiae rad50 strain growth inhibition; at 50.0 µM; active compounds read high
# In short: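 Genetically altered yeast (DNA repair pathway); compound treatment; growth inhibition vs vehicle ctrl.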
# [2] = NCI Yeast Anticancer Drug Screen. Data for the mec2-1 strain (AID 157); settings: S. cerevisiae mec2-1 strain, at 50.0 µM, active compounds read high
# In short: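 Test agents were screened against the mec2-1 yeast strain, with defined DNA repair or cell cycle alteration. Growth was scored as inhibition against vehicle-only controls.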
# [3] = NCI Yeast Anticancer Drug Screen. Data for the sgs1 mgt1 strain (AID 161);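 further: 0% = growth of cultures given vehicle only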; settings: S. cerevisiae sgs1 mgt1 strain, at 50.0 µM, active compounds read high
# In short: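 Read-out: growth inhibition vs vehicle controls. Cells: mutant yeast strain deficient in DNA damage repair.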
# [4] = NCI Yeast Anticancer Drug Screen. Data for the cln2 rad14 strain (AID 165);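 further: 0% = growth equal to vehicle treated cultures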; settings: S. cerevisiae cln2 rad14 strain, at 50.0 µM, active compounds read high
# In short: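 Growth of compound-exposed yeast (cln2 rad14 genotype) measured and expressed as inhibition relative to vehicle.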
# [5] = NCI Yeast Anticancer Drug Screen. Data for the bub3 strain (AID 167); settings: S. cerevisiae bub3 mutant strain, at 50.0 µM, active compounds read high
# In short: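 Yeast carrying a defined mutation is treated with each compound, and growth is compared with that of vehicle-exposed cells to give inhibition.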
# [6] = NCI Yeast Anticancer Drug Screen. Data for the mlh1 rad18 strain (AID 175); settings: S. cerevisiae mlh1 rad18 strain growth inhibition; at 50.0 µM; active compounds read high
# In short: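 In this whole-cell yeast screen, a strain with altered DNA damage repair is challenged with compound, and its growth is measured against matched vehicle-treated controls.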
Compound,growth inhibition [1] [%],growth inhibition [2],growth inhibition [3] [%],growth inhibition [4] [%],growth inhibition [5] [%],growth inhibition [6] [%]
O=C1C=C(Nc2nc(O)cc(=O)[nH]2)c2ccccc2C1=O,0.75,2.2%,1.15,-38.5,-0.4,13.5
C[n+]1c(-c2ccc(Cl)c(Cl)c2)c2cc(N)ccc2c2ccccc21,14.9,-22.6%,30.6,3.9,7.2,14.4
CCNC1=C(C(=O)OCC)C(=O)CO1,34,15.9%,24.2,9.95,0.3,-0.1
CCOC(=O)c1c(C)[nH]c(C)c1/C=C/C(=O)O,0.95,-5.1%,-0.9,1.45,2.35,-0.8
CC(C(=O)c1ccncc1)c1ccccn1 (stereo not given),1.85,6.65%,-25.4,-18.9,-12.9,3.5
COc1ccc(I)cc1,-1.85,-15.8%,3.65,-2.2,-3.5,2.35
CCCCCC1OCC(C)(C)C(C(C)C)O1 (stereo not given),-0.2,-23.9%,-12.7,0.95,-13.6,8.55
CC1(C)C([N+](C)(C)C)CS1(=O)=O (stereo not given),1.9,-18.9%,-13.8,-11.1,9.65,-6.45
O=C(NCCCCCCNC(=O)OCOC(=O)NCCCCCCNC(=O)Nc1ccc(SCCO)cc1)Nc1ccc(SCCO)cc1,15.7,12.4%,16.3,21.1,27.2,-36.9
CCC/C(=N/NC(=O)C(N)=O)C(CC)C(=O)CCC(=O)N(Cc1ccccc1)Cc1ccccc1 (stereo not given),-17.6,-15.6%,-26.6,10.8,-10.4,-21.3
CCOC(=O)c1cnc(SC)nc1Nc1ccc(Cl)cc1,-13.8,-9.4%,-6.55,-8.65,0.55,-31.2
CSc1nn(C)c2cc(C)c3ccccc3[n+]12,20.4,-7.8%,-10.2,7.25,4.6,-16.4
CCOC(=O)C(NC(=O)C(CCCCNP(=O)(OCC)OCC)NC(=O)C(C)NC(C)=O)C(C)C (stereo not given),-10.7,-10.4%,-8.4,-25.6,-1.35,3.75
Clc1ccc(CSc2cnnc(SCc3ccc(Cl)cc3Cl)c2SCc2ccc(Cl)cc2Cl)c(Cl)c1,5.9,5.9%,8.05,2.25,-5.15,-6.6
COc1ccc(CCc2cc(OC)c(O)c(OC)c2)cc1,18.5,14.8%,36,19,30.1,41
CC1c2ccccc2-c2ccccc21,10.2,-4.9%,7.25,-3.15,-1,20.4
CC[C@@]1(OC(=O)CN2CCNCC2)C(=O)OCc2c1cc1n(c2=O)Cc2cc3ccccc3nc2-1,52.1,70.8% (active),49.1,29.6,26.1,10.1
Clc1ccc(C2SC=Cc3ccccc32)cc1 (stereo not given),53.8,33.8%,47.6,5.9,49.8,37.7
CCCC[n+]1cccc(C(N)=O)c1,-3.55,-19.9%,3.35,0.4,12.8,-2.15
O=C(Nc1ccc(N=Nc2ccccc2)cc1)c1ccc(Cl)cc1,-11.1,2.3%,12.1,-60.1,2.35,-7.95
CC(=O)Oc1ccc2ccccc2c1CN(C(C)=O)c1ccc(C)cc1,-7.45,-22.7%,-10.1,-19.4,1.7,-28.4
Cn1nc(C(=O)NN)c(=O)[nH]c1=O,10.9,-6.75%,0.8,-20.6,6.6,16.9
CC(=O)OCCOc1ccc(C(C)(C)C)cc1,45,-18.4%,9.25,32.5,11.8,15.2

Compound,growth inhibition [1] [%],growth inhibition [2],growth inhibition [3] [%],growth inhibition [4] [%],growth inhibition [5] [%],growth inhibition [6] [%]
C[C@]12CC[C@@H]3c4ccc(O)cc4CC[C@H]3[C@@H]1CC[C@@H]2OC(=O)CCc1ccccc1,35.1,9.8%,26.3,28.5,-2.4,31.1
CC(=O)Nc1ccc(/C=C2\SC(=S)N(/C=C3/C(=O)N(c4ccccc4)N=C3C)C2=O)cc1,12.6,-3%,4,7,-2.85,7
O=[N+]([O-])C(C(Cl)=C(Cl)Cl)=C(n1nnc2ccccc21)n1nnc2ccccc21,40.6,34.9%,25.3,27.1,19,21.1
N#CCCC(C(=O)O)C(=O)CN1C(=O)c2ccccc2C1=O (stereo not given),5.15,-7.95%,0.4,-7.75,0.4,7.6
Clc1ccc(C(=C=C(c2ccccc2)c2ccccc2)c2ccc(Cl)cc2)cc1,33.7,13.8%,-4.4,20.7,5.55,25.9
COc1ccc(/C=C/C(=O)c2cc(C(=O)O)c(OC)cc2OC)cc1OC,4,-6.45%,22.4,14.2,17.9,-20.8
CCC(=O)c1cccc(-c2ccccc2)c1CC,17.9,-7%,15.9,4.05,-22.6,12.9
CC(C)/C=N\N1C(N)=C(C#N)C(C#N)(C#N)C1C(C)C (stereo not given),-0.65,10.5%,-35.3,-19.4,-12.2,-41.3
OC1Cn2cc(Br)c[n+]2C1 (stereo not given),8.3,-5.5%,-21.5,1.2,-2,-13.6
COC(=O)CSSCc1ccccc1,3.5,1.5%,3.65,-26.1,-28.1,6.35
CCN(CC)CCN(CCN(CC)CC)c1ccc2ccccc2c1,18.9,-12.8%,7.3,5.05,16.2,32.5
C=CS(=O)(=O)CCCCCCCCCCCCCC,28.1,27.6%,28.9,2.1,-5,29.5
C=CCN(CC=C)C(=S)NC(=O)c1ccccc1,17.8,27.8%,53.2,16.9,28.3,2.25
CC1CCC2CC(=O)C(Br)CC2(C)C1C (stereo not given),23.6,-8.95%,9.75,-5.35,-3.95,7.45
CCc1c(C)c2n(c1C)C(=O)C=C2N(CC)CC,-11.2,-18.1%,-38.1,-6.45,-2,-20.6
COC(=O)C1CCC(=O)N1C(c1ccc(OC)cc1)c1ccc2c(c1)OCO2 (stereo not given),-0.1,20.9%,11.1,11.7,31.5,34
CCCC(CO)OC(=O)Nc1ccc(-c2ccccc2)cc1 (stereo not given),-7.75,-1.1%,-2.15,-56,27.4,11.9
NNc1ccc(S(=O)(=O)C(F)F)cc1,29.9,-29.2%,20.6,41,41.2,13.1
Cc1nc2ccccc2c(=O)n1NC(=O)c1ccccc1O,-7.45,-53.6%,-7.6,11.5,-4.1,17.1
CC(C)(C)C1CC[C@H]2c3c([nH]c4ccc(Br)cc34)[C@H]3C(=O)N(c4ccccc4)C(=O)[C@H]3[C@H]2C1 (stereo not given in full),18.4,-2.7%,27.2,29.4,-0.15,12.6
O=c1cc(-c2ccccc2)[nH]c2[nH]n(-c3ccccc3)c(=O)c12,8.55,14.2%,24.8,-10.2,-9.55,16.4
CN(C)S(=O)(=O)Oc1ccccc1N,5.9,-4.5%,20.9,18.7,-5.15,15.8
